Assay results published in the supplement of paper PMC11732987, “Enantioselective OTUD7B fragment discovery through chemoproteomics screening and high-throughput optimisation” (Communications Chemistry, 2025).

What was measured:
Experiment in all cases: log2 ratio of Biotin-Ahx-Ub-VS probe labelling (fragment/DMSO); higher = less target engagement (more negative = stronger competition), active = hit call of the paper (q ≤ 0.05, log2 ratio ≤ -1)
Conditions in all cases: compound concentration: 200 uM; treatment time: 3 h
USP34 = USP34 (UniProt Q70CQ2)
Procedure, shortened: (§1)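 Each value is an average log2 ratio of fragment to vehicle, tested by unpaired t-test. The underlying Spectronaut label-free quantities were global-median-normalised, and only proteins with ≥2 unique peptides were included. Triplicate HEK293T lysate samples (495 µg) were exposed to fragment at 200 µM or vehicle for 3 h, then to Biotin-Ahx-Ub-VS at 0.5 µM final for 1 h, before NeutrAvidin enrichment of labelled DUBs, LysC and trypsin digestion, and diaPASEF LC-MS/MS.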

USP36 = molecular target: T1, USP36 (UniProt Q9P275)
T1 sequence (whole entry): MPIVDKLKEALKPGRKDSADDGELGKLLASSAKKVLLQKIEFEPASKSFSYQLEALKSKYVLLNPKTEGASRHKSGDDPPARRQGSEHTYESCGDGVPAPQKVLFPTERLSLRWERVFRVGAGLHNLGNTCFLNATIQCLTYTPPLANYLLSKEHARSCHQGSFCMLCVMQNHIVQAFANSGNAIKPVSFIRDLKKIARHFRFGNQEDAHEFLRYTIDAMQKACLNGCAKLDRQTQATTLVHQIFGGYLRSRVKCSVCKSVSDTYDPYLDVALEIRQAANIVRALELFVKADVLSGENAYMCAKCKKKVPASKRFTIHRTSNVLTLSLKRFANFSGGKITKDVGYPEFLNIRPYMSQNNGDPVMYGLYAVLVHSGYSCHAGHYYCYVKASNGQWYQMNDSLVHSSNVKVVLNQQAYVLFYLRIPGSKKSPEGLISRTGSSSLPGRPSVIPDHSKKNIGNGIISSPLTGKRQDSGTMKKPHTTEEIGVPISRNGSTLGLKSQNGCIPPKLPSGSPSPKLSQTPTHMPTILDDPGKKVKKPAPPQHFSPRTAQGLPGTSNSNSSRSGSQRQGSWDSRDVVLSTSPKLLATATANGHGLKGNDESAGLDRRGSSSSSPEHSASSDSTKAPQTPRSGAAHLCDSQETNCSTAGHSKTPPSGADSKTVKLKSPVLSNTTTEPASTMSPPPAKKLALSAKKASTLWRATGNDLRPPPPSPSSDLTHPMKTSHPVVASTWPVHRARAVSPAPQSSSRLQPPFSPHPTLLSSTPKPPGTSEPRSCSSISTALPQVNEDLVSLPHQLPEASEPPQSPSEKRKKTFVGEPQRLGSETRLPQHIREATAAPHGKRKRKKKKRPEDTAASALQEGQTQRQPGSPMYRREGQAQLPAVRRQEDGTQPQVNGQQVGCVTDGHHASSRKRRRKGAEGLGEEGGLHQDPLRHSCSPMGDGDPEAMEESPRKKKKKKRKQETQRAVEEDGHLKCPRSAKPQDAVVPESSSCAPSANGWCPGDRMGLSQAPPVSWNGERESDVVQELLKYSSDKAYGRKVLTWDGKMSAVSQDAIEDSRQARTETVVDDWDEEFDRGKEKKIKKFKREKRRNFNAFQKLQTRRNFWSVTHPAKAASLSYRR
Procedure, shortened: as §1

USP38 = molecular target: T2, USP38 (UniProt Q8NB14)
T2 sequence (whole entry): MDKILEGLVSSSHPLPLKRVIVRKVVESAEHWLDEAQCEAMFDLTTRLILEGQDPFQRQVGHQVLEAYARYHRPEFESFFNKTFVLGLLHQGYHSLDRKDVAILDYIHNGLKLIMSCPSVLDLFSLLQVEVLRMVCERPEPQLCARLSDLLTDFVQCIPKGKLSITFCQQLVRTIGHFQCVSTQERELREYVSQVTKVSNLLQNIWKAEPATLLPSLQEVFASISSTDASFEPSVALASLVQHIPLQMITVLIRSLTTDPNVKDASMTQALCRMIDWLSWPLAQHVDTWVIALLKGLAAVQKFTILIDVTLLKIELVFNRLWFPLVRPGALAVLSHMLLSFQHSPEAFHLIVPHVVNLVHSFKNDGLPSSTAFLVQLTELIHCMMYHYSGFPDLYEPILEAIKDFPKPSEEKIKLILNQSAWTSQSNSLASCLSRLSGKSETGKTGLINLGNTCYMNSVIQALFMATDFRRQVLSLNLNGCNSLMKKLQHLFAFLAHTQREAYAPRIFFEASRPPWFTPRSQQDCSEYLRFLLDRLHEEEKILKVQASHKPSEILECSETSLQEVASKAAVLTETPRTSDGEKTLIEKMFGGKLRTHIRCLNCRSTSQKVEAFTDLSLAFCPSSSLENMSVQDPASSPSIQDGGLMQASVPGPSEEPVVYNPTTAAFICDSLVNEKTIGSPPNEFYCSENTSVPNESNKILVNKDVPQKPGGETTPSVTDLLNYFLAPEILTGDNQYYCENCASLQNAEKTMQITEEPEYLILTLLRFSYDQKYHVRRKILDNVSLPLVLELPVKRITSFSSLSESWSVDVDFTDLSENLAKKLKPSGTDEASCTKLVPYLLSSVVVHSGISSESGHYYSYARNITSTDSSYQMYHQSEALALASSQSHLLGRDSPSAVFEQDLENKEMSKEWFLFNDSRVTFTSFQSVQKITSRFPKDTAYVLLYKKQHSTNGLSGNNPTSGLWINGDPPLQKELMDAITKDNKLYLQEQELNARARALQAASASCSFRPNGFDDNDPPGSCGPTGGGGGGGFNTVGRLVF
Procedure, shortened: as §1

USP39 = molecular target: T3, USP39 (UniProt Q53GS9)
T3 sequence (whole entry): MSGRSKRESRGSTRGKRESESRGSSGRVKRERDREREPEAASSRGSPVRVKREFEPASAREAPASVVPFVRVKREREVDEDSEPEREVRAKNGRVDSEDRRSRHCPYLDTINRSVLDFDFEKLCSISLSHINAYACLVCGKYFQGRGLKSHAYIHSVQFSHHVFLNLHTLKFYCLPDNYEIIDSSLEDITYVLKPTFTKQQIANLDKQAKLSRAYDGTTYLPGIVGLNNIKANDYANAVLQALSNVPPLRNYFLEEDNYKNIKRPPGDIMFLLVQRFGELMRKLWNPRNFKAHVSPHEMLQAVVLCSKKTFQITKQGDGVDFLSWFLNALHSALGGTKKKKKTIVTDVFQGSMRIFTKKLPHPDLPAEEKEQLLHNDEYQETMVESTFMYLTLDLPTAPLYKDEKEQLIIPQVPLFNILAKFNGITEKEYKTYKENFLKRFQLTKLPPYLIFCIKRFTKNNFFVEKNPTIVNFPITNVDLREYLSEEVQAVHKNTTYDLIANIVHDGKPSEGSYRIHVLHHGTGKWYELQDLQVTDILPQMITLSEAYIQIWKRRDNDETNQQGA
Procedure, shortened: as §1

USP4 = molecular target: T4, USP4 (UniProt Q13107)
T4 sequence (whole entry): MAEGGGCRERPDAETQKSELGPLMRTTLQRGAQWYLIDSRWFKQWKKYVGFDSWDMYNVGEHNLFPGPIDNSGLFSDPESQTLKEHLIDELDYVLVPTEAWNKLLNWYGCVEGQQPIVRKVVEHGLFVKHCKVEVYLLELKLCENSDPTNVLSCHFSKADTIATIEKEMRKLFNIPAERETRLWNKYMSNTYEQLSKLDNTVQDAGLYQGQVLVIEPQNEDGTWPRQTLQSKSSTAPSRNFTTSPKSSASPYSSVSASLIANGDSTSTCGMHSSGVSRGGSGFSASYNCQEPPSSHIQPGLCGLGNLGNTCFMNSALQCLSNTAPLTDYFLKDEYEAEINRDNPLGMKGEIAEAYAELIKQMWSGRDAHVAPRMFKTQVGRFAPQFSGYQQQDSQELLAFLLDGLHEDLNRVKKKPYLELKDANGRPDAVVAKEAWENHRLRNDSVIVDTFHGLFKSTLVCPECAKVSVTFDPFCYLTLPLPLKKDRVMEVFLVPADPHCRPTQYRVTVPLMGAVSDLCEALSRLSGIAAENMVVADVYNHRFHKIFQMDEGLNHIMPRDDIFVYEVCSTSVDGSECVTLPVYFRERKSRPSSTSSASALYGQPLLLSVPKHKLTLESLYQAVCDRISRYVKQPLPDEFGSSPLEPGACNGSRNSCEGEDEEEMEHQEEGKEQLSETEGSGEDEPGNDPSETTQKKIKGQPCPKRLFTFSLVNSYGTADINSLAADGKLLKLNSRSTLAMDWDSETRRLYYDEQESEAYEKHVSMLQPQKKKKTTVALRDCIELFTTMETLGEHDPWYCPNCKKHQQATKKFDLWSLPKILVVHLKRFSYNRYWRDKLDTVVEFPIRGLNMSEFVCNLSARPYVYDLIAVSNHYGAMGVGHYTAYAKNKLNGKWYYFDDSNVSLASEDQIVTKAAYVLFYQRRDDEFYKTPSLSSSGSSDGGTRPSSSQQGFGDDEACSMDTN
Procedure, shortened: as §1

Measured: log2 ratio of Biotin-Ahx-Ub-VS probe labelling

Chain of USP34 (Q70CQ2 whole entry, the tested form may be a part): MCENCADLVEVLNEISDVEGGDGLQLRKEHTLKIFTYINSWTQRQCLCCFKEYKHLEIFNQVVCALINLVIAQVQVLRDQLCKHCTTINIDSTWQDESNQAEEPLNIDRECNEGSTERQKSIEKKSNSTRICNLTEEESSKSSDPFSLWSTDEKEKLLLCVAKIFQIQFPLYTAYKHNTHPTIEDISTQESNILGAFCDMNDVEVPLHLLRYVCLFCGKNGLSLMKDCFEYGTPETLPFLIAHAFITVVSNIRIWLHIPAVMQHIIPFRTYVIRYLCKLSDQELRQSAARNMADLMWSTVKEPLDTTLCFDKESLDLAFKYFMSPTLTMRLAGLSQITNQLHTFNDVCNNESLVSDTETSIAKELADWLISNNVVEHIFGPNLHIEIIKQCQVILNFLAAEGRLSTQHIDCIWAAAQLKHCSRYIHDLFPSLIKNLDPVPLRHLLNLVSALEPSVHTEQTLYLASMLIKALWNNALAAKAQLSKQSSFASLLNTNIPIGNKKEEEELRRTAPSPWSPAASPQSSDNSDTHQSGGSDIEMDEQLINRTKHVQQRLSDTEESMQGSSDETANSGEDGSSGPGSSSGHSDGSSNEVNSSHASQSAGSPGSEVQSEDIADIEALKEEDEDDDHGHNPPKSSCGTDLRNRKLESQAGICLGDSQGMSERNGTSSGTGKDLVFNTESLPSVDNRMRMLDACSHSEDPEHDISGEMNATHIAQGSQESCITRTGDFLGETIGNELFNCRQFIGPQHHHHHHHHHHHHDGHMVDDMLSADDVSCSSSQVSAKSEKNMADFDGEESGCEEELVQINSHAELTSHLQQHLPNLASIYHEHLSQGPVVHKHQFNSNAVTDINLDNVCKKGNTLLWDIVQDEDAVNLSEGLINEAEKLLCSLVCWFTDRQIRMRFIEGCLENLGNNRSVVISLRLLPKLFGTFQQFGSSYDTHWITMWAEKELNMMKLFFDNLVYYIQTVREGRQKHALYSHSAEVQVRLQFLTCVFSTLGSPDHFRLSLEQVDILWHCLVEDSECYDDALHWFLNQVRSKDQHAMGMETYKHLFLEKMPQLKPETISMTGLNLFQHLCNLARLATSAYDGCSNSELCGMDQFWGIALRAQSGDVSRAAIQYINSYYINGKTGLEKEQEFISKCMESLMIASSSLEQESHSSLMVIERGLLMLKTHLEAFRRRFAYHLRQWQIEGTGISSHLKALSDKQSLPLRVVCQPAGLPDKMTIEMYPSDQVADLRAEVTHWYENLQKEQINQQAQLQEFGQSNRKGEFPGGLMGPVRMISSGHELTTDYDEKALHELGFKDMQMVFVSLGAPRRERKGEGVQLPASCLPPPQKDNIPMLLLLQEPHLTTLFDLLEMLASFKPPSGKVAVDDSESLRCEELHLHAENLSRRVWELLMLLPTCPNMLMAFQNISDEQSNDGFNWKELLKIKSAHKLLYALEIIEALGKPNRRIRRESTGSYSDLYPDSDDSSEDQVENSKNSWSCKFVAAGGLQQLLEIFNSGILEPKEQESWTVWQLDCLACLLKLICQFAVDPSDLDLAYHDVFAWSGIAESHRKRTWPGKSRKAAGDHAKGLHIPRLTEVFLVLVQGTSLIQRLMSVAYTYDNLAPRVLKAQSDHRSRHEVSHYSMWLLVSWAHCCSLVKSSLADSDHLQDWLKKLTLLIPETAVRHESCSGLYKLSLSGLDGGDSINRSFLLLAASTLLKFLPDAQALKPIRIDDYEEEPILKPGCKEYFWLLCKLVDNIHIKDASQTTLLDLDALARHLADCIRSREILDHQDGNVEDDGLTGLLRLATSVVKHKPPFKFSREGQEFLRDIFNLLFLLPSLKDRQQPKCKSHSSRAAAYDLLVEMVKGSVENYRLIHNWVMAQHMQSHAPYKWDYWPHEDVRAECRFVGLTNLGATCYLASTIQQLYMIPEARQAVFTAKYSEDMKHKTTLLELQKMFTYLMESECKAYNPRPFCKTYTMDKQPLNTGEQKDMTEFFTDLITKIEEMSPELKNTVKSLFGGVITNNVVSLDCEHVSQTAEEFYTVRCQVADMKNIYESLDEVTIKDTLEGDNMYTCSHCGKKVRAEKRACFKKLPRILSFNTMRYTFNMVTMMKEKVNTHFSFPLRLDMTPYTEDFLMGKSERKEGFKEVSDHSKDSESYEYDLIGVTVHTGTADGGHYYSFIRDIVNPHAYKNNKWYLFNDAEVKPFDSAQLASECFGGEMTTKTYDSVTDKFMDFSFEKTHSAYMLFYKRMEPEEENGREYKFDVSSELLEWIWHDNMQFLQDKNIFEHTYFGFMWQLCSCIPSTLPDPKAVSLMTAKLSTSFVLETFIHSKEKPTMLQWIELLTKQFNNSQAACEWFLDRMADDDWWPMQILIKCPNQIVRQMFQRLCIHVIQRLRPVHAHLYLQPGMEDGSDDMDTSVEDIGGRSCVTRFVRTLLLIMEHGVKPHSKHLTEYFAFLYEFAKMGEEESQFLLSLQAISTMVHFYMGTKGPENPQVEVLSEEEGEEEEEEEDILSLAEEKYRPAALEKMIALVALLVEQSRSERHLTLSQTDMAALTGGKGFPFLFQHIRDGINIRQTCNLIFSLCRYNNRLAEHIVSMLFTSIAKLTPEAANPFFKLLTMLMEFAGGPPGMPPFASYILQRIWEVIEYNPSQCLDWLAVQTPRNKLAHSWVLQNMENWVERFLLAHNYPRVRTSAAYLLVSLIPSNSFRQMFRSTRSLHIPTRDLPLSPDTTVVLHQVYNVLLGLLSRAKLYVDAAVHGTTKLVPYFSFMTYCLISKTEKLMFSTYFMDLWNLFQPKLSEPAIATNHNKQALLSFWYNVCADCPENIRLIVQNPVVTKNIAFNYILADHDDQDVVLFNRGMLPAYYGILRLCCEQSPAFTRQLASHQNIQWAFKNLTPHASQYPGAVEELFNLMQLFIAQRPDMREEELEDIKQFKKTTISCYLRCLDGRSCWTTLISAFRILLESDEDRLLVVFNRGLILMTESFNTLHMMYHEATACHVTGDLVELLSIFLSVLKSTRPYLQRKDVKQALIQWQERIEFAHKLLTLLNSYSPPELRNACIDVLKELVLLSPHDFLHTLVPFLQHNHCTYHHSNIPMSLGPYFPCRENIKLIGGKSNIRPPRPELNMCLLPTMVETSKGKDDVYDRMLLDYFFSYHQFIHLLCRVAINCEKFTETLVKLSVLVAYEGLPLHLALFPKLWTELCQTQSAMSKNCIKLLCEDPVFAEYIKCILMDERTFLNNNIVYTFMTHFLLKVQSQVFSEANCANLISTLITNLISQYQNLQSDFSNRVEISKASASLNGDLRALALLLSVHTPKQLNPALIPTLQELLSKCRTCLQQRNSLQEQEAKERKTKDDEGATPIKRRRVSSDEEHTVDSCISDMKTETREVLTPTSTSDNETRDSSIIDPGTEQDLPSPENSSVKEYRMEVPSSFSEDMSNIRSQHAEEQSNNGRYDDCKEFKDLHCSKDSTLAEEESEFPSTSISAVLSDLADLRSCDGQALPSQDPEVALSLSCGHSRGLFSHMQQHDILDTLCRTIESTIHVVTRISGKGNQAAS

Cc1cccc(NC(=O)CCl)c1C
inactive: USP34 -0.304 | USP36 -0.363 | USP38 -0.389 | USP39 -0.513 | USP4 -0.269
